Screens (PubChem)
This is one part of a sample in which hits are shown more often than they occur.
Cruzain noTriton: blocks cruzain activity in detergent-free assay; P25779; purified cruzain, Z-FR-AMC fluorescence, no detergent; Potency, µM, without a hit: max response, negative = inhibition, usual class: inhibitors; 200,000 tested, 2.3% active; AID 1476;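 also: plate controls were enzyme without inhibitor for no effect and buffer without enzyme for full effect; nearly all actives have a fitted effect of over 40% in size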
Target sequence (P25779 123-467 limits assumed): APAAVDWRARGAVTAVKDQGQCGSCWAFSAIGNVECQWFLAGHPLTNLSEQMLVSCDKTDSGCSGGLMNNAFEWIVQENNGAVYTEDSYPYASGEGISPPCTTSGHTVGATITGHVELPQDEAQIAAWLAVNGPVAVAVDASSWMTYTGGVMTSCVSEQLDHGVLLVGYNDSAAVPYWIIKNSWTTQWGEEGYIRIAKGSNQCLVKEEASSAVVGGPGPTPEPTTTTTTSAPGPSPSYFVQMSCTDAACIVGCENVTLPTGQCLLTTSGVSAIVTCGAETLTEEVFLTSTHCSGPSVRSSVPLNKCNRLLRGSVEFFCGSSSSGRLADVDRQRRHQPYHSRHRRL
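Detergent-free condition (0.00005% Triton X-100) in acetate buffer pH 5.5 with DTT. 1.5 nM enzyme and compound were pre-mixed 15 min, then 2 uM Z-FR-AMC substrate added; reaction progress from fluorescence change between first and third reads (60 s).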
NS1 function inh: influenza NS1 inhibition. AID 2326. 270,000 tested, 0.4% active. Potency, µM (series often up to 46.1 µM), without a hit: at the top dose activity, positive = more growth; calls by dose curve; also: actives are rising curves; nearly all actives have a fitted effect of over 50% in size
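A cell-based growth assay was used: compounds that relieve NS1-induced slow growth of budding yeast raise OD600. Assay medium was yeast nitrogen base with ammonium sulphate and -URA supplement, pH 6.0, with 2% galactose.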
Cruzain inh Det: blocks cruzain activity in presence of Triton detergent. P25779. purified cruzain, Z-FR-AMC fluorescence, 0.01% Triton. Potency, µM, without a hit: max response, negative = inhibition, actives largely listed as inhibitors. 200,000 tested, 0.43% active;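 also: plate controls were neutral wells for no effect and buffer without enzyme for full effect; nearly all actives have a fitted effect of over 40% in size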
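Purified cruzain (1.5 nM final) was preincubated with compounds for 15 min at room temperature in 100 mM sodium acetate pH 5.5, 5 mM DTT, 0.01% Triton X-100. Reaction started with 2 uM Z-FR-AMC; AMC fluorescence change over 60 s gave activity.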
Active calls of the source: *; u = inconclusive; x = not tested or not shown. Unless noted, calls follow the shape of the dose curve; as a rule, active = well fitted curve in the direction sought with a large enough effect; inconclusive = small, poorly fitted or top-dose-only effect, or another doubt; inactive = no such curve, though single readings can be large; an effect the other way counts as inactive or inconclusive. Potency is read from the fitted curve at half-maximal effect.

SMILES	Cruzain noTriton	NS1 function inh	Cruzain inh Det
O=C(Nc1ccc2c(c1)OCO2)C1CCN(S(=O)(=O)c2cccs2)CC1	u	-14%	-1%
Cc1ccc(/C(N)=N/OC(=O)c2cc(-c3ccccc3)nc3ccccc23)cc1	-17%	5%	-3%
COc1ccc(Br)cc1C1Sc2ccccc2NC2=C1C(=O)c1ccccc12 (stereo not given)	16µM*	x	-2%
CC(C)n1nnnc1SCC(=O)Nc1ccccc1F	x	1%	x
O=C(c1ccc(COc2c(F)c(F)c(F)c(F)c2F)o1)N1CCN(Cc2ccc3c(c2)OCO3)CC1	u	-14%	28µM*
CN1CCN(S(=O)(=O)c2ccc(-c3ccccc3)cc2)CC1	-17%	-2%	3%
CCN(CC)c1ccc(CC(=O)NC(C)Cc2ccccc2)cc1 (stereo not given)	3%	-12%	2%
COc1ccc2c(c1)c(CC(=O)Nc1ccccc1OC)c(C)n2C(=O)c1ccc(Cl)cc1	16µM*	23%	-6%
Cc1ccc(CNC(=O)C2CCCN(S(=O)(=O)c3c(C)n[nH]c3C)C2)cc1 (stereo not given)	9%	-4%	1%
CCOC(=O)NC(=O)/C(C#N)=N\Nc1ccc(Cl)cc1	5µM*	-3%	-2%
CCOc1c(Cl)cc(/C=N/NC(N)=S)cc1OC	0.5µM*	4%	2.5µM*
COc1cccc(NS(=O)(=O)c2ccc3[nH]cc(C(=O)NCCc4ccccc4)c(=O)c3c2)c1	13µM*	x	-2%
Cc1cc(C(=O)NCc2ccco2)c2cc(F)ccc2n1	x	1%	x
O=c1c(O)c(-c2ccc(O)c(O)c2)oc2c(OC3OC(CO)C(O)C(O)C3O)c(O)cc(O)c12 (stereo not given)	-14%	x	0%
Cc1cc(N2CCN(C(=O)c3ccco3)CC2)n2nc(-c3cccc(Cl)c3)cc2n1	u	-71%	-17%
COc1ccc(-c2nn(-c3ccccc3)cc2/C=C/C(=O)OCC(=O)Nc2cccc(C#N)c2)cc1	32µM*	1%	0%
Cc1ccc(C2=CC(C)(c3ccc(C)cc3)Nc3nc(C(F)(F)F)nn32)cc1 (stereo not given)	-6%	1%	-8%
CCCOC(=O)CSc1nc(N2CCOCC2)c2c(c1C#N)CC(C)(C)OC2	x	1%	x
COc1ccc(N(CC(=O)Nc2ccc3c(c2)OCO3)S(=O)(=O)c2ccc(F)cc2)cc1	20µM*	11%	-5%
CC1Cc2ccccc2N1Cc1nc2scc(-c3cccs3)c2c(=O)[nH]1 (stereo not given)	16µM*	10%	-4%
COc1cc(OC)c(OC)cc1/C=C/C(=O)c1ccc(NS(=O)(=O)c2ccc(C)cc2)cc1	20µM*	u	-4%
CCOC(=O)N1CCN(c2cc(N)c([N+](=O)[O-])cc2F)CC1	-1%	-17%	-4%
CN(C)c1ncc2nc(-c3cc(F)cc(F)c3)c(=O)n(C)c2n1	20µM*	x	12%
Cc1ccc(Cn2cccc(NC(=O)CCC3CCCC3)c2=O)cc1	x	-57%	x
CCOC(=O)CC1=C(C(=O)OCC)C(c2cccnc2)C(C#N)=C(N)O1 (stereo not given)	-2%	16%	3%
SMILES	Cruzain noTriton	NS1 function inh	Cruzain inh Det
CCN(CC)CCn1c(NC(=O)c2ccc(Cl)cc2)nc2ccccc21	3%	3%	4%
COc1ccc(-c2cc(-c3ccc(C)cc3)nc(SCc3nnc(-c4ccccc4)o3)c2C#N)cc1OC	10µM*	14%	-1%
CC1c2cccc(O)c2C(O)=C2C(=O)[C@]3(O)C(O)=C(C(N)=O)C(=O)C(N(C)C)C3C(O)C21 (stereo not given in full)	3%	x	-5%
CCc1ccc(-c2[nH]c3c(c2-c2sc(C)c(C(=O)OC)c2O)c(=O)[nH]c(=O)n3C)cc1	u	x	-1%
Cc1cc(C(=O)CN2C(=O)NC3(CCCc4ccccc43)C2=O)c(C)n1Cc1ccco1 (stereo not given)	u	0%	-2%
Cc1n[nH]c(C)c1S(=O)(=O)N(CC(=O)NCc1ccccc1Cl)c1ccc(C(C)C)cc1	-5%	x	-10%
Cc1nc2nc(C)c(NS(=O)(=O)c3ccc(Cl)s3)c(=O)n2[nH]1	x	-1%	x
COC(=O)c1ccc2[nH]c3c(c2c1)CC(C)CC3 (stereo not given)	x	-5%	x
NC(=O)C1CCN(C(=O)Cc2ccc(-c3ccccc3)cc2)CC1	x	22%	x
O=C(c1cccc(N2C(=O)C3CC=CCC3C2=O)c1)N1CCN(c2ccccc2)CC1 (stereo not given)	16µM*	3%	22µM*
Cc1[nH]c2ccccc2c1/C=N/Nc1ccccn1	x	-27%	x
CCSc1nnc(NC(=O)CSc2nc3c(c(=O)n2-c2ccccc2OC)SCC3)s1	-28%	12%	28µM*
Cc1oc2c(C)c3oc(=O)c(CCC(=O)O)c(C)c3cc2c1-c1ccccc1	x	1%	x
O=C(CSc1nnc(-c2ccccc2Cl)n1Cc1ccco1)Nc1ccc2c(c1)OCCO2	-6%	-8%	1%
O=C(CSc1nc(-c2ccccc2F)nc2nc[nH]c12)Nc1c(Cl)cc(Cl)cc1Cl	6.3µM*	9%	-4%
CCOC(=O)c1c(Nc2ccc(Cl)cc2)sc(/C=C2\C=Nc3ccccc32)c1O	7.9µM*	1%	-3%
CCN1CCN(c2c(C(=O)c3ccc(OC)cc3)cnc3ccccc23)CC1	x	7%	x
